High-throughput results as filed in PubChem.
TDP1 inh: inhibitors of human tyrosyl-DNA phosphodiesterase TDP1; Q9NUW8; 350,000 tested, 0.28% active; Potency, µM (doses to about 130 µM), for inactives: at the highest dose activity change, negative = inhibition, hits mostly inhibitors; recombinant TDP1, AlphaScreen DNA substrate cleavage; AID 485290; also: % is scaled to controls: 0 for no effect and ±100 for the full control effect; nearly all actives have a fitted effect of over 40% in size
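Recombinant human Tdp1 (E. coli-expressed, 1 nM final) preincubated with compounds 15 min at room temperature, then 5'-biotin/3'-phosphotyrosine-FITC DNA substrate (15 nM final) added for 5 min. AlphaScreen beads (10 ug/ml final) added 10 min; cleavage lowers signal.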
G9a block: blocks human histone lysine methyltransferase G9a. 350,000 tested, 8.8% active. Potency, µM (doses to about 102 µM), inactives show top-dose activity, negative = inhibition, actives largely listed as inhibitors. G9a H3K9 monomethylation, AlphaScreen, 2 h. Q96KQ7; also: % is scaled to controls: 0 for no effect and ±100 for the full control effect; nearly all actives have a fitted effect of over 75% in size
Target sequence (Q96KQ7 913-1193 limits assumed): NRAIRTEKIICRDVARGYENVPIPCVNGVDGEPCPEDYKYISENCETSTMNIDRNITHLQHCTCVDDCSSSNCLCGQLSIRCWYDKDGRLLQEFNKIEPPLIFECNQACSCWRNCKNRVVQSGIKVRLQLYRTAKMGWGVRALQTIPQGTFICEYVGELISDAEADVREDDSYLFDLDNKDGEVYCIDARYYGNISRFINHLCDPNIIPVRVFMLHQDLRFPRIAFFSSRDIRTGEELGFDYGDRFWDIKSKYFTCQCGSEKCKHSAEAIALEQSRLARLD
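Chemiluminescent proximity detection of H3K9 monomethylation, read after 10 min bead incubation in the dark. Reaction: 20 nM G9a, 500 nM biotin-H3K9 peptide, 20 uM SAM cofactor, 2 h, room temperature, following 15 min enzyme-compound preincubation.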
BAZ2B block: BAZ2B (human) inhibition; Q9UIF8; AlphaScreen BAZ2B-H3K14Ac peptide displacement; Potency, µM (doses to about 114 µM), without a hit: at the top dose activity change, negative = inhibition, usual class: inhibitors; 360,000 tested, 4.4% active; AID 504333; also: % is scaled to controls: 0 for no effect and ±100 for the full control effect; nearly all actives have a fitted effect of over 60% in size
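AlphaScreen luminescence quantifies BAZ2B engagement of H3K14Ac peptide; the protein and biotinylated peptide are both at 50 nM final, buffer PBS pH 7.4 with 0.01% Tween-20, all steps at room temperature.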
HP1b binding inh: blocks HP1-beta chromodomain binding to methylated histone tails | 390,000 tested, 0.56% active | AlphaScreen HP1-beta / biotin-H3K9me3 peptide binding | AID 540317 | P83916 | Potency, µM (titrated, usually from 114 µM), for the others: at the highest dose activity change, negative = inhibition, actives largely listed as inhibitors; also: nearly all actives have a fitted effect of over 70% in size
Target sequence (P83916 whole entry, looked up): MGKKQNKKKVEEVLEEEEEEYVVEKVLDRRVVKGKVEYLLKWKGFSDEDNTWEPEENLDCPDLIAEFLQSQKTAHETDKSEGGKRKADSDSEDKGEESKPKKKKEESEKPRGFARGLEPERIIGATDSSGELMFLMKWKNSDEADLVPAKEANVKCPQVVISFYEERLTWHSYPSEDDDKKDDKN
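AlphaScreen: HP1-beta (50 nM) preformed 30 min with biotin-H3(1-18)K9me3 peptide (50 nM) in PBS pH 7.4, 0.01% Tween-20. Compound added for 30 min at RT, then streptavidin donor/nickel chelate acceptor beads (10 ug/mL) for 30 min.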
JMJD2A Tudor inh: blocks the human JMJD2A Tudor domain. 390,000 tested, 4.4% active. Potency, µM (doses to about 114 µM), inactives show top-dose activity change, negative = inhibition, usual class: inhibitors. O75164. AlphaScreen JMJD2A-Tudor / H3K4me3 peptide binding; also: % is scaled to controls: 0 for no effect and ±100 for the full control effect; nearly all actives have a fitted effect of over 50% in size
Sfp inh: blocks B. subtilis Sfp PPTase activity | Q9F4F7 | Biochemical Sfp PPTase activity, qHTS | Potency, µM, for the others: largest response in the series, negative = inhibition, hits mostly inhibitors | 310,000 tested, 3.5% active;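 also: the enzyme is Sfp with the accession as filed and its product quenches rhodamine fluorescence; 0% = enzyme reaction without inhibitor and -100% = no enzyme wells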
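Fluorescence-quenching assay with 15 nM Sfp, 5 uM rhodamine-CoA and 12.5 uM BHQ-2-labelled ybbR peptide in pH 7.6 Hepes/MgCl2 buffer. Enzyme was pre-incubated with compound for 15 min at room temperature. Rate was taken from the 30-min fluorescence change (525/598 nm).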
Numbers without * were called inactive; u = inconclusive; x = no result shown; [ ] = dose if it differs, or a comment. The list is not random: actives were taken first. Their share in the collection is about 12%. Calls follow the shape of the dose curve; as a rule, active = well fitted curve in the direction sought with a large enough effect; inconclusive = small, poorly fitted or top-dose-only effect, or another doubt; inactive = no such curve, though single readings can be large; an effect the other way counts as inactive or inconclusive. Potency is read from the fitted curve at half-maximal effect.

SMILES	TDP1 inh	G9a block	BAZ2B block	HP1b binding inh	JMJD2A Tudor inh	Sfp inh
COc1cc(NC(=O)COC(=O)CCOc2ccc(C)cc2)cc(OC)c1	-4%[56.1 µM]	-1%	2%	44%	-3%	4%
C=CCc1c(Cl)nc(C)nc1NCc1ccccc1	1%	x	4%	65%	10%	3%
O=C(CCc1ccccc1)NN1C(=O)C2C3C=CC(O3)C2C1=O (centres undefined)	4%	10µM*	-11%	47%	-2%	10µM*
CCN1CCN(C(=O)C2CCN(Cc3nc(-c4cccc(Cl)c4)oc3C)CC2)CC1	-1%	u	3%	-2%	-20%	6%
CCn1c(CSc2nnc(-c3ccoc3C)n2C)nc2cc(S(=O)(=O)N(C)C)ccc21	0%	50µM*	-8%	32%	-12%	3%
CCN1CCN(c2cc(C)c3cc(NC(=O)c4ccc(Br)o4)ccc3n2)CC1	9%	u	71µM*	6%	u	-1%
CCn1c(SCC(N)=O)nc2sc3c(c2c1=O)CCCC3	2%	45µM*	-6%	38%	-9%	18%
N#CC1=C(N)SC(N)=C(C#N)C1c1cccc(O)c1	-5%	u	u	4%	u	79µM*
COc1ccc(N=Cc2cc(Cl)ccc2O)cc1Cl	0%	4%	6%	68%	-10%	u
CC(=O)c1ccc(N2CCN(S(=O)(=O)c3cccc(S(=O)(=O)N4CCOCC4)c3)CC2)cc1	1%	-34%	u	-10%	4%[11.4 µM]	-5%
CC(=O)c1ccc(NC(=O)CCc2c(C)nc3cc(-c4ccc(Cl)cc4)nn3c2C)cc1	-1%	-18%[59 µM]	-23%	29%	-4%	x
O=C(NN=C1CCCCC1)c1ccccc1OCc1ccc(F)cc1	6%	28%[59 µM]	7%	39%	-1%	1%
COc1ccc2c(c1)O[C@@H](c1cccc(C(F)(F)F)c1)[C@H](OC(=O)NS(=O)(=O)c1ccc(C)cc1)C2=O	3%	x	x	x	x	10%
COc1ccc(N2CCN(C(=O)NCc3ccc(C)cc3)CC2)cc1	-9%	40µM*	-25%	16%	-6%	18%
O=C(N/N=C/c1cn(Cc2ccccc2)c2ccccc12)c1cc(O)cc(O)c1	-15%	79µM*	50µM*	-18%	u	-7%
CCN(CC)CCCNCC(=O)Nc1ccc2c(c1)CCC2	3%	35µM*	56µM*	u	28µM*	89µM*
CC(=O)Nc1ccc(/C(C)=N/NC(=O)c2ccc(F)cc2)cc1	1%	8%	3%	-7%	89µM*	4%
CC(C)Nc1nc(NC(C)C)nc(C(=O)OCCO)n1	5%	u	35µM*	30%	50µM*	-16%
CCOc1ccc2nc(NC(=O)c3ccc(OCC4CCCO4)cc3)sc2c1 (centres undefined)	1%	45µM*	14%	25%	-2%	u
Cc1ccc(OCCC(=O)N2CCN(c3ccc(O)cc3)CC2)cc1	x	11µM*	-35%	-26%	14µM*	56µM*
CN(C)CCCN(C(=O)c1ccc(S(=O)(=O)N(C)C2CCCCC2)cc1)c1nc2ccc(Br)cc2s1	8%	x	u	-13%	35µM*	40µM*
COc1ccccc1NC(=O)C(=N\O)/C(C)=N/O	u	10µM*	-34%	-16%	u	7%
O=C1CCCc2c1oc1c2CCCC1	x	x	x	u	-32%	x
O=C1C2C(C(=O)N1/N=C/c1cc([N+](=O)[O-])c(O)cc1O)C1C=CC2C12CC2 (centres undefined)	u	56µM*	u	-19%	50µM*	u
CCCCC[C@H]1CN(CCCC)C(=O)[C@@H]1CC(=O)NCc1ccc(OC)cc1	x	20%	2%	48%	-4%	13%
SMILES	TDP1 inh	G9a block	BAZ2B block	HP1b binding inh	JMJD2A Tudor inh	Sfp inh
CN(CCC#N)C(=S)NC(=O)c1ccc(S(=O)(=O)N2CCOCC2)cc1	-6%	11µM*	-20%	-10%	-22%	u
COc1ccccc1NC(=O)CSc1nccn1Cc1ccccc1	8%	-7%	u	-4%	-25%	15%
O=C(COC(=O)c1cnccn1)c1ccc(Cl)cc1	0%	-5%	u	49%	6%	20%
Cc1cc(O)c(C(C)C)cc1N=C1CSC(=O)N1	0%	u	-8%	1%	-26%	56µM*
O=S(=O)(NCc1nnc2ccccn12)c1ccc(Cl)cc1	1%	-8%[59 µM]	7%	49%	-2%	x
CN(C)CCCNC(=O)C1(O)c2cc(Br)ccc2NC(=O)N1c1c(F)cccc1F (centres undefined)	x	4%	-3%	25%	-4%	2%
COc1ccc(-c2nc3cccc(OC)c3c(=O)n2Cc2ccccc2)cc1COc1ccc(NC(C)=O)cc1	x	x	x	x	50µM*	x
Cc1cccc(NC(=O)NCc2ccc3c(c2)cc(C)n3C)c1	10%	u	u	-5%	u	50µM*
CC1CC(C)CN(C(=O)COC(=O)CN2C(=O)c3ccccc3C2=O)C1 (centres undefined)	0%	x	x	-4%	-16%	x
CCOc1ccc(-c2cn3c(n2)sc2cc(C(=O)NCCCN4CCCCC4)ccc23)cc1	-8%	2%[59 µM]	-29%	39%	-13%	x
CCCNc1[nH]c(=O)n(C)c(=O)c1N=O	1%	40µM*	-38%[57.1 µM]	0%	50µM*	8%
CS(=O)(=O)N(CC(=O)NCCC1=CCCCC1)C1CCCCC1	4%	12%[59 µM]	6%	9%	-24%	3%
C=Cc1ccc(Cn2c(C(=O)O)c(CNCc3ccccc3)c3ccc(OC)cc32)cc1	5%	u	u	0%	-36%	x
COc1ccc(C(=O)N(Cc2ccco2)Cc2cccs2)cc1	3%	x	x	51%	-28%	x
CCOC(=O)c1c(C)[nH]c(O)c1C=Nc1ccc(C(F)(F)F)cc1	4%	45µM*	-9%	-8%	u	-9%
[O-]C1=N/[N+](=C/c2ccccc2)CC1	3%	14µM*	-26%	39%	-10%	0%
Cc1cc(NC(c2cccnc2)c2ccc3cccnc3c2O)no1 (centres undefined)	7%	35µM*	7.9µM*	26%	32µM*	-21%
CC1CCC(NC(=O)Nc2cccs2)CC1 (centres undefined)	4%	u	5%	-3%	-12%	-20%
